Experimental data reported in publication PMC7826789 (International Journal of Molecular Sciences, 2021).

Key:
Conditions in all cases: Compound Concentration (nM):1000
CSNK2A2 = system: CSNK2A2
CTK = system: T1, CTK
T1 construct: gene MATK

DAPK1 = system: DAPK1
DAPK2 = system: DAPK2
DAPK3 = system: DAPK3
DCAMKL1 = system: T2, DCAMKL1
T2 construct: gene DCLK1

DCAMKL2 = system: T3, DCAMKL2
T3 construct: gene DCLK2

DCAMKL3 = system: T4, DCAMKL3
T4 construct: gene DCLK3

DDR1 = system: DDR1
DDR2 = system: DDR2
DLK = system: T5, DLK
T5 construct: gene MAP3K12

DMPK2 = system: T6, DMPK2
T6 construct: gene CDC42BPG

DMPK = system: DMPK
DRAK1 = system: T7, DRAK1
T7 construct: gene STK17A

DRAK2 = system: T8, DRAK2
T8 construct: gene STK17B

DYRK1A = system: DYRK1A
DYRK1B = system: DYRK1B
DYRK2 = system: DYRK2
EGFR(E746-A750del) = system: EGFR(E746-A750del)
EGFR(G719C) = system: EGFR(G719C)
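Also: KINOMEscan scanMAX binding as percent activity remaining versus control; lower means stronger binding.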

With `COc1cc2ncnc(Nc3ccc4c(cnn4Cc4ccccc4)c3)c2cc1OC.Cl` [GW282449A] the “Percent Control” value (CSNK2A2) was 100%, the “Percent Control” value (CTK) was 84% and the “Percent Control” value (DAPK1) was 100%. For the same compound, the “Percent Control” value (DAPK2) was 100%, the “Percent Control” value (DAPK3) was 100% and the “Percent Control” value (DCAMKL1) was 100%. The “Percent Control” value (DCAMKL2) was 100%, the “Percent Control” value (DCAMKL3) was 100% and the “Percent Control” value (DDR1) was 91%. For the same compound, the “Percent Control” value (DDR2) was 100%, the “Percent Control” value (DLK) was 87% and the “Percent Control” value (DMPK2) was 100%. The “Percent Control” value (DMPK) was 100%, the “Percent Control” value (DRAK1) was 100% and the “Percent Control” value (DRAK2) was 100%. For the same compound, the “Percent Control” value (DYRK1A) was 100%, the “Percent Control” value (DYRK1B) was 97% and the “Percent Control” value (DYRK2) was 87%. The “Percent Control” value (EGFR(E746-A750del)) was 6.7% and the “Percent Control” value (EGFR(G719C)) was 0%.

For `CCS(=O)(=O)c1ccc(OC)c(Nc2ncc(-c3cccc(F)c3)o2)c1` [GW621970X], the “Percent Control” value (CSNK2A2) was 1.4%, the “Percent Control” value (CTK) was 100% and the “Percent Control” value (DAPK1) was 100%. For the same compound, the “Percent Control” value (DAPK2) was 100%, the “Percent Control” value (DAPK3) was 100% and the “Percent Control” value (DCAMKL1) was 100%. For the same compound, the “Percent Control” value (DCAMKL2) was 98%, the “Percent Control” value (DCAMKL3) was 100% and the “Percent Control” value (DDR1) was 55%. The “Percent Control” value (DDR2) was 100%, the “Percent Control” value (DLK) was 71% and the “Percent Control” value (DMPK2) was 100%. For the same compound, the “Percent Control” value (DMPK) was 100%, the “Percent Control” value (DRAK1) was 100% and the “Percent Control” value (DRAK2) was 100%. The “Percent Control” value (DYRK1A) was 61%, the “Percent Control” value (DYRK1B) was 67% and the “Percent Control” value (DYRK2) was 41%. The “Percent Control” value (EGFR(E746-A750del)) was 73% and the “Percent Control” value (EGFR(G719C)) was 100%.

With `Cc1cc(O)cc(C)c1/C=C/c1cncc(C(N)=O)c1` [GW435821X] the “Percent Control” value (CSNK2A2) was 78%, the “Percent Control” value (CTK) was 98% and the “Percent Control” value (DAPK1) was 100%. The “Percent Control” value (DAPK2) was 100%, the “Percent Control” value (DAPK3) was 100% and the “Percent Control” value (DCAMKL1) was 87%. For the same compound, the “Percent Control” value (DCAMKL2) was 100%, the “Percent Control” value (DCAMKL3) was 100% and the “Percent Control” value (DDR1) was 40%. The “Percent Control” value (DDR2) was 74%, the “Percent Control” value (DLK) was 90% and the “Percent Control” value (DMPK2) was 100%. The “Percent Control” value (DMPK) was 100%, the “Percent Control” value (DRAK1) was 100% and the “Percent Control” value (DRAK2) was 100%. The “Percent Control” value (DYRK1A) was 93%, the “Percent Control” value (DYRK1B) was 100% and the “Percent Control” value (DYRK2) was 75%. The “Percent Control” value (EGFR(E746-A750del)) was 69% and the “Percent Control” value (EGFR(G719C)) was 89%.

With `CCc1ccc(Oc2nccc(-c3c(-c4ccc(F)cc4)ncn3C3CCNCC3)n2)cc1` [SB-242719] the “Percent Control” value (CSNK2A2) was 69%, the “Percent Control” value (CTK) was 89% and the “Percent Control” value (DAPK1) was 92%. The “Percent Control” value (DAPK2) was 74%, the “Percent Control” value (DAPK3) was 69% and the “Percent Control” value (DCAMKL1) was 77%. The “Percent Control” value (DCAMKL2) was 81%, the “Percent Control” value (DCAMKL3) was 100% and the “Percent Control” value (DDR1) was 73%. The “Percent Control” value (DDR2) was 94%, the “Percent Control” value (DLK) was 100% and the “Percent Control” value (DMPK2) was 2.1%. The “Percent Control” value (DMPK) was 100%, the “Percent Control” value (DRAK1) was 77% and the “Percent Control” value (DRAK2) was 55%. For the same compound, the “Percent Control” value (DYRK1A) was 95%, the “Percent Control” value (DYRK1B) was 98% and the “Percent Control” value (DYRK2) was 76%. For the same compound, the “Percent Control” value (EGFR(E746-A750del)) was 46% and the “Percent Control” value (EGFR(G719C)) was 69%.

In the case of `CC1=C(C(=O)Nc2ccc3[nH]ncc3c2)C(c2ccc3ccccc3c2)CC(=O)N1` (stereo not drawn) [GSK270822A], the “Percent Control” value (CSNK2A2) is reported as 80%, the “Percent Control” value (CTK) is reported as 54% and the “Percent Control” value (DAPK1) is reported as 95%. For the same compound, the “Percent Control” value (DAPK2) was 100%, the “Percent Control” value (DAPK3) was 100% and the “Percent Control” value (DCAMKL1) was 90%. The “Percent Control” value (DCAMKL2) was 74%, the “Percent Control” value (DCAMKL3) was 94% and the “Percent Control” value (DDR1) was 79%. For the same compound, the “Percent Control” value (DDR2) was 90%, the “Percent Control” value (DLK) was 68% and the “Percent Control” value (DMPK2) was 94%. The “Percent Control” value (DMPK) was 100%, the “Percent Control” value (DRAK1) was 95% and the “Percent Control” value (DRAK2) was 84%. The “Percent Control” value (DYRK1A) was 92%, the “Percent Control” value (DYRK1B) was 83% and the “Percent Control” value (DYRK2) was 66%. The “Percent Control” value (EGFR(E746-A750del)) was 100% and the “Percent Control” value (EGFR(G719C)) was 53%.

For `C/C(Nc1ccc(S(N)(=O)=O)cc1)=C1/C(=O)Nc2ccccc21` [GW335962X], the “Percent Control” value (CSNK2A2) was 21%, the “Percent Control” value (CTK) was 84% and the “Percent Control” value (DAPK1) was 94%. For the same compound, the “Percent Control” value (DAPK2) was 93%, the “Percent Control” value (DAPK3) was 96% and the “Percent Control” value (DCAMKL1) was 80%. For the same compound, the “Percent Control” value (DCAMKL2) was 80%, the “Percent Control” value (DCAMKL3) was 100% and the “Percent Control” value (DDR1) was 95%. For the same compound, the “Percent Control” value (DDR2) was 100%, the “Percent Control” value (DLK) was 73% and the “Percent Control” value (DMPK2) was 97%. For the same compound, the “Percent Control” value (DMPK) was 99%, the “Percent Control” value (DRAK1) was 100% and the “Percent Control” value (DRAK2) was 97%. For the same compound, the “Percent Control” value (DYRK1A) was 77%, the “Percent Control” value (DYRK1B) was 93% and the “Percent Control” value (DYRK2) was 46%. For the same compound, the “Percent Control” value (EGFR(E746-A750del)) was 100% and the “Percent Control” value (EGFR(G719C)) was 91%.

`CCn1c(-c2nonc2N)nc2c(C#CC(C)(C)O)nc(OCCNC)cc21.Cl` [GSK949675] was tested, and the “Percent Control” value (CSNK2A2) was 97%, the “Percent Control” value (CTK) was 100% and the “Percent Control” value (DAPK1) was 100%. For the same compound, the “Percent Control” value (DAPK2) was 100%, the “Percent Control” value (DAPK3) was 100% and the “Percent Control” value (DCAMKL1) was 100%. For the same compound, the “Percent Control” value (DCAMKL2) was 100%, the “Percent Control” value (DCAMKL3) was 66% and the “Percent Control” value (DDR1) was 100%. The “Percent Control” value (DDR2) was 100%, the “Percent Control” value (DLK) was 86% and the “Percent Control” value (DMPK2) was 100%. For the same compound, the “Percent Control” value (DMPK) was 100%, the “Percent Control” value (DRAK1) was 100% and the “Percent Control” value (DRAK2) was 100%. The “Percent Control” value (DYRK1A) was 70%, the “Percent Control” value (DYRK1B) was 100% and the “Percent Control” value (DYRK2) was 87%. For the same compound, the “Percent Control” value (EGFR(E746-A750del)) was 97% and the “Percent Control” value (EGFR(G719C)) was 100%.

With `NS(=O)(=O)c1ccc(N/N=C2\C(=O)Nc3ccc(C(=O)NCc4ccncc4)cc32)cc1` [GW300657X] the “Percent Control” value (CSNK2A2) was 28%, the “Percent Control” value (CTK) was 97% and the “Percent Control” value (DAPK1) was 63%. For the same compound, the “Percent Control” value (DAPK2) was 65%, the “Percent Control” value (DAPK3) was 51% and the “Percent Control” value (DCAMKL1) was 67%. The “Percent Control” value (DCAMKL2) was 83%, the “Percent Control” value (DCAMKL3) was 72% and the “Percent Control” value (DDR1) was 100%. The “Percent Control” value (DDR2) was 89%, the “Percent Control” value (DLK) was 76% and the “Percent Control” value (DMPK2) was 91%. The “Percent Control” value (DMPK) was 100%, the “Percent Control” value (DRAK1) was 0.3% and the “Percent Control” value (DRAK2) was 4.7%. The “Percent Control” value (DYRK1A) was 63%, the “Percent Control” value (DYRK1B) was 97% and the “Percent Control” value (DYRK2) was 37%. For the same compound, the “Percent Control” value (EGFR(E746-A750del)) was 91% and the “Percent Control” value (EGFR(G719C)) was 100%.

In the case of `CC1=C(C(=O)Nc2ccc3[nH]ncc3c2)C(c2ccc(Cl)c(Cl)c2)CC(=O)N1` (stereo not drawn) [GSK299115A], the “Percent Control” value (CSNK2A2) is reported as 79%, the “Percent Control” value (CTK) is reported as 62% and the “Percent Control” value (DAPK1) is reported as 81%. The “Percent Control” value (DAPK2) was 83%, the “Percent Control” value (DAPK3) was 81% and the “Percent Control” value (DCAMKL1) was 83%. For the same compound, the “Percent Control” value (DCAMKL2) was 55%, the “Percent Control” value (DCAMKL3) was 45% and the “Percent Control” value (DDR1) was 88%. The “Percent Control” value (DDR2) was 81%, the “Percent Control” value (DLK) was 77% and the “Percent Control” value (DMPK2) was 82%. The “Percent Control” value (DMPK) was 100%, the “Percent Control” value (DRAK1) was 100% and the “Percent Control” value (DRAK2) was 84%. The “Percent Control” value (DYRK1A) was 70%, the “Percent Control” value (DYRK1B) was 59% and the “Percent Control” value (DYRK2) was 68%. The “Percent Control” value (EGFR(E746-A750del)) was 98% and the “Percent Control” value (EGFR(G719C)) was 66%.
